Article PMC12136788
Changes are numbered by the printed parent chain. Over roughly 5,800 sequences, “enrichment r” has its median near 0.68; the highest 2% begin near 11. For the sample, the highest values were picked, then their nearest neighbours and some sequences at random.

B1: chr11:20048915:20049016:+|CDS|ENSG00000166833|unk|total|mutant (ssRNA)
RNA: GGGAGUUCUACAGUCCGACGAUCGAGCAGUGGGAGCAGCAGUCCUCUCUACAGCAAGAAUGUGGACCUCAACCAGUCUCCGCCCGCCUCCAGCCCCAGCUCAGCCCACUCGGCCCCUUCCAACAGCCUCACCUGGGGCACCAACAACAGAGGAUUGAGCAUCA
B2: chr1:178479239:178479534:-|three_prime_utr|ENSG00000188585|control|control|control (ssRNA)
RNA: GGGAGUUCUACAGUCCGACGAUCCAGUUUCUGUUUCAUGCAAUCUUCUCUGGAUUUUGAGUAAAUUUUAAUUUUUUAAUCCCUAGUAGAACAAGAUUAGGAAGAACUCGACAUGUGCCAAAAAGCACAGACCUACAACUAACACAACAGAGGAUUGAGCAUCA
B3: chr1:214641902:214642005:+|CDS|ENSG00000117724|unk|total|mutant (ssRNA)
RNA: GGGAGUUCUACAGUCCGACGAUCAGAAAUCAAUGUAAUUUUAAACCUCAGAUGGAUCUUGAAGUUAAAGAAAUUUCUCCCGACCGUUAUAAUGCGCAGUUGGUGCAAUCCGAAGCUAUGCUAAGAAAUAAGGAAUUAAAACUUCAACAGAGGAUUGAGCAUCA
B4: chr20:31664451:31666086:-|three_prime_utr|ENSG00000171552|control|control|control (ssRNA)
RNA: GGGAGUUCUACAGUCCGACGAUCAUGCAGCCCAUGCCCACCUGCCCAUCACAGGGUUGGGCCCAGAUCUGGUCCCUUGCAGCUAGUUUUCUAGAAUUUAUCACACUUCUGUGAGACCCCCACACCUCAGUUCCCUUGGCCUCACAACAGAGGAUUGAGCAUCA
B5: chr10:100209595:100209696:-|CDS|ENSG00000213341|unk|FALSE|unique (ssRNA)
RNA: GGGAGUUCUACAGUCCGACGAUCACUUCUUUCAGAGACAGGAAUUUCUCUGGAUCCUCGGAAACCAGCCUCUCAAUGUGUUCUAGAUGGAGUUGUAAGAAAAUUAAUUAUAAUAUCCCUAGAGUAUGUGAAAUCUAGAGGGAUCAACAGAGGAUUGAGCAUCA
B6: chr8:116643852:116643953:-|3pUTR|ENSG00000147677|unk|FALSE|unique (ssRNA)
RNA: GGGAGUUCUACAGUCCGACGAUCUGUUGUGAAUGAGGAAUUAGGAAUUAGGAGAAUGGUAGUACAUUGGGAAAAACAUAUUUUAGUAAUUUUUAUAUUUUAAAGAUAAUCACAGAUUUUGCUGUUUGUGCAUCACCAAAAUCACAACAGAGGAUUGAGCAUCA
B7: chr1:56708525:56708626:+|3pUTR|ENSG00000162409|unk|FALSE|unique (ssRNA)
RNA: GGGAGUUCUACAGUCCGACGAUCACCUUUCUCAAAUUCUUUUUGCCUCUAUUUAUUUUUGCAUUUCACCAACAGUGAUAAAAUAGUUAAAUGAAACAAAGCAAAGUAUCAACAGUCCCUUAAAUGAGAAUCCUUAUCUUUGAUCAACAGAGGAUUGAGCAUCA
B8: chr12:81257974:81259660:-|three_prime_utr|ENSG00000139220|control|control|control (ssRNA)
RNA: GGGAGUUCUACAGUCCGACGAUCAUGACUUAUUAAAAGCUGAAAAAUGUGAUUUUUGGGGGGAGUCAGAUAUUACAUUUGAUUAGUUUACUACAAAUUGUAAUAAAAUGCUUAAGUCAUUUGAAUAAUAAACAUCAUCUACAUCAACAGAGGAUUGAGCAUCA
B9: chr6:98868534:98874277:-|three_prime_utr|ENSG00000112234|control|control|control (ssRNA)
RNA: GGGAGUUCUACAGUCCGACGAUCAUUAAAAUUAAUGUGCUUUGUUGGGGUUUAAUUUUGGGAUUGGUUUUGGGUUUUGUUUUUAGUUGUUUUAAUGGUAAGAAUUAAGACAUUUGUAGAUUUUAAAGAAAAAUAUGAAAUUGUCAACAGAGGAUUGAGCAUCA
B10: chr8:116643852:116643953:-|3pUTR|ENSG00000147677|unk|total|mutant (ssRNA)
RNA: B6 RNA with U41C, A42C, U48C, A49C, U59C, A60C, U83C, A84C
B11: chr9:83661418:83661519:-|3pUTR|ENSG00000135018|msi1|FALSE|unique (ssRNA)
RNA: GGGAGUUCUACAGUCCGACGAUCUAUAGUUGGGUGACCAGAUUUUGUCCUGCAUCUGUCCAGUUUAUUUGCUUUUUAAACAUUAGCCUAUGGUAGUAAUUUAUGUAGAAUAAAAGCAUUAAAAAGAAGCAAAUCAUUUGCACUCAACAGAGGAUUGAGCAUCA
B12: chr5:132541444:132541810:-|three_prime_utr|ENSG00000113525|control|control|control (ssRNA)
RNA: GGGAGUUCUACAGUCCGACGAUCAAAUUGAUAUACUUUUUUCUUAUUUAACUUAACAUUCUGUAAAAUGUCUGUUAACUUAAUAGUAUUUAUGAAAUGGUUAAGAAUUUGGUAAAUUAGUAUUUAUUUAAUGUUAUGUUGUGUCAACAGAGGAUUGAGCAUCA
B13: chr8:80637648:80637749:-|3pUTR|ENSG00000164684|unk|FALSE|unique (ssRNA)
RNA: GGGAGUUCUACAGUCCGACGAUCUGCGCUUAGCUGCAAAGUGCCUGUCAGCAGCUCCAGGCACCAACAAGGUGCCCUUUUAUUAGACAAUUCCUGCCCGAACAUAACCAUAUUGCAGAUGAAAAUUUUCAAUAGAGAAUGACACAACAGAGGAUUGAGCAUCA
B14: chr16:11872726:11872856:-|3pUTR|ENSG00000103342|msi1_unk|FALSE|overlapping (ssRNA)
RNA: GGGAGUUCUACAGUCCGACGAUCACAUAAUUGCCUACAAUAAUGAAAACCUACAGGAAUUUUUUUAUUUUUCAUUUUCCCCUUAGGCAUAUUUAGUAUUUUUCCCCCAGGCAGAUCAUUCUGAGUGUGCGAGUGUGUGUGCACCAACAGAGGAUUGAGCAUCA
B15: chr12:48145849:48145950:+|3pUTR|ENSG00000152556|msi1|FALSE|unique (ssRNA)
RNA: GGGAGUUCUACAGUCCGACGAUCCAUGACCAGUUCUGGCCAGGAGCUGGAGGAGCAGGCAGUGGGUGGGAGCUCCUUUUAGGUAGAAUUUAACAUGACUUCUGCCCCAGCUUUAUCUGUCACACAAGGCUGGGCACCUCUAGUCAACAGAGGAUUGAGCAUCA
B16: chr1:165890246:165890361:+|CDS|ENSG00000143179|unk|FALSE|unique (ssRNA)
RNA: GGGAGUUCUACAGUCCGACGAUCCUCCUGGGGCAGAAUGAGGUGGACUAUCGCCAGAAGCAGGUGGUCAUCCUGAGCCAGGAUAGCUUCUACCGUGUCCUUACCUCGGAGCAGAAGGCCAAAGCCCUGAAGGGCCAGUUCAACCAACAGAGGAUUGAGCAUCA
B17: chr2:96875881:96876275:-|three_prime_utr|ENSG00000168754|control|control|control (ssRNA)
RNA: GGGAGUUCUACAGUCCGACGAUCUCGCCCACCCCUCAGCCCUCCUCCCAGCCAUCUCCUCUUCCCUAAGGCCUCUGUCUCCAUAGCUCUGGUUUCCCUGGGCCUCAGUCCUCCCCACCCUCCUUCCUCUGUCUCCCUGUCACUCAACAGAGGAUUGAGCAUCA
B18: chr5:95604386:95604487:+|3pUTR|ENSG00000164291|msi1|total|mutant (ssRNA)
RNA: GGGAGUUCUACAGUCCGACGAUCCCUGCCAUCCAGUUCCCCCUCCAAGAAGCAAGUACCGAAACCACCUGCUUACGCAUUUUCCGAGAUUGGCCACAAAUUUAUAAACAAAUGUAUAUAUUCCUUUCCCCCUACACAAACGGUCAACAGAGGAUUGAGCAUCA
B19: ENSG00000198589:be:win_9101|3pUTR|ENSG00000198589|bound_else_gene|NA|bound_elsewhere_windowed (ssRNA)
RNA: GGGAGUUCUACAGUCCGACGAUCUUCAAGCAUGUUUUAGACCUAGAAAAGUAUGGUUUGGGGGAGGCUAUUUUAUUGUGUGGUUAGCACAAGGAAUCUAAUUUAUAGCAAGUGUGAAAUAGUUACCAUUUUUUCCUGAUCUGUCAACAGAGGAUUGAGCAUCA
B20: chr1:229632307:229632408:+|CDS|ENSG00000135763|unk|FALSE|bound_elsewhere (ssRNA)
RNA: GGGAGUUCUACAGUCCGACGAUCAUUUUAUAAGAAAAAGCUUGAACUGAAGGAAGAUAUUGUUGAAAGGCUUUGGAUCUAUAUAGAUAACAUUUUACAUAGCAGAAAAUUGCAGAAUCUCCUCAAGAAUGGAAAGACCAUUAACAACAGAGGAUUGAGCAUCA
B21: chr2:1632960:1633155:-|3pUTR|ENSG00000130508|msi1|FALSE|unique (ssRNA)
RNA: GGGAGUUCUACAGUCCGACGAUCGUCCAUUUUUUAGGUAUUAGAUAUGGCAGAAAAACCAUUUCCACUAUGCAAAGUUCUUUUAGACGUCAGUGAAAAUCAACUCUCAUACCUCAUGGUCUCUCUUUAAUUGACCAAAACCUUCAACAGAGGAUUGAGCAUCA
B22: ENSG00000168936:stop:overlap|stop_codon|ENSG00000168936|stop_codon|NA|stop_codon (ssRNA)
RNA: GGGAGUUCUACAGUCCGACGAUCGUGUGGCCAGCACCAACCCUGCUGUGCAGGCCUUUGACAUCUGGAGCUGGAGGCCUGCAUAGGCUGCAUGCAGACACGUGCCAGCGUGAAGCUGGUGAAGACCUGCCAGGAGGCAGCCACCAACAGAGGAUUGAGCAUCA

biological target: T1, UNK ZnF1-6 (called full-length) (human, UniProt Q9C0B0 30-357); experiment: nsRBNS (natural sequence RNA bind-n-seq); RBNS binding buffer (assumed for nsRBNS): 25 mM Tris pH 7.5, 150 mM KCl, 3 mM MgCl2, 0.01% Triton X-100, 500 ug/ml BSA, 20 U/ml SUPERase-In, 4 C; UNK is unkempt and MSI1 is Musashi-1; names of the RNAs are library labels; protein concentration not given here; high values mean tight binding
T1 sequence: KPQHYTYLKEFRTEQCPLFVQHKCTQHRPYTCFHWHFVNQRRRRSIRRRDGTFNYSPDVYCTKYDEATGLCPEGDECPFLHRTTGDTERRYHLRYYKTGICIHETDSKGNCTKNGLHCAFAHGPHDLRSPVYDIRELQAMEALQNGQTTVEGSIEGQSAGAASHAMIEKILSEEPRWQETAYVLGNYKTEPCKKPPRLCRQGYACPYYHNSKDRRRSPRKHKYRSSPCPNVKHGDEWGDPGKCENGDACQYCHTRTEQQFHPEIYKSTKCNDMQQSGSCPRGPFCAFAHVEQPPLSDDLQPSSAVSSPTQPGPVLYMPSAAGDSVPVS

Binder | binding signal
B1 | 0.913 enrichment R
B2 | 0.449 enrichment R
B3 | 0.401 enrichment R
B4 | 1.85 enrichment R
B5 | 0.651 enrichment R
B6 | 22.5 enrichment R
B7 | 0.947 enrichment R
B8 | 0.956 enrichment R
B9 | 12.9 enrichment R
B10 | 0.568 enrichment R
B11 | 7.97 enrichment R
B12 | 7.43 enrichment R
B13 | 0.967 enrichment R
B14 | 11.3 enrichment R
B15 | 6.28 enrichment R
B16 | 0.748 enrichment R
B17 | 1.84 enrichment R
B18 | 1.51 enrichment R
B19 | 2.96 enrichment R
B20 | 2.37 enrichment R
B21 | 0.915 enrichment R
B22 | 1.06 enrichment R
